High-throughput results as filed in PubChem BioAssay.
BoNT A protease: inhibitors of Botulinum neurotoxin A light chain protease. multiplex microsphere protease substrate cleavage, flow cytometry. inhibition, % at 10 µM. 0.17% of 360,000 active; also: plate controls were buffer without enzyme for full effect and enzyme alone for no effect
Anthrax LF inh2: blocks Bacillus anthracis lethal factor protease | P15917 | inhibition, % at 10 µM | multiplex microsphere protease cleavage assay, LF | AID 588501 | 0.12% of 360,000 active; also: plate controls were buffer without enzyme for full effect and enzyme alone for no effect
Target sequence (P15917 whole entry, looked up): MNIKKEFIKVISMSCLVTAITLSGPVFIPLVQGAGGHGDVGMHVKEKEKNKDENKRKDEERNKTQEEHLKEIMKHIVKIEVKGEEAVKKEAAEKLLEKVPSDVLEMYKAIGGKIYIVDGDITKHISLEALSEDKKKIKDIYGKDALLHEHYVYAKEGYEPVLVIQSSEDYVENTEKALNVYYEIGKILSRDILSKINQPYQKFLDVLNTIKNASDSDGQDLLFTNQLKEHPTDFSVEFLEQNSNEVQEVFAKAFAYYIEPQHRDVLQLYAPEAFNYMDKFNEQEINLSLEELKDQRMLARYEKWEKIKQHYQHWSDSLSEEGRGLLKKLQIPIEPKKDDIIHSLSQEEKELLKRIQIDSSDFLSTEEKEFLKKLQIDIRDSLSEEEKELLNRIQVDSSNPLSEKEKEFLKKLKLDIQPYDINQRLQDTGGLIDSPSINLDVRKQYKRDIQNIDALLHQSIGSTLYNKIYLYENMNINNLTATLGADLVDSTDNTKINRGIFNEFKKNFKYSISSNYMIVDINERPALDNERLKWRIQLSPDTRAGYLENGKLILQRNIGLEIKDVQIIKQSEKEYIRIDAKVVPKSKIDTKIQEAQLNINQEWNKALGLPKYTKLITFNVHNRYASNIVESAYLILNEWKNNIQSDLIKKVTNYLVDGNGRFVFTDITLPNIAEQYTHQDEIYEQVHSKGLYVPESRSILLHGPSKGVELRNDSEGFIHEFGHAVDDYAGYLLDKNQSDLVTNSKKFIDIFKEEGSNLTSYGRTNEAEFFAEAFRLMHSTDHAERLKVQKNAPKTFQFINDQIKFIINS
Mtb FBA inh: inhibits M. tuberculosis FBA enzyme | 2.3% of 360,000 active | purified M. tuberculosis FBA, fluorescence read-out | inhibition, % at 1 µM | AID 588726 | P9WQA3; in the data active = inhibition above about 27%;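 also: 0% = vehicle and 100% = reference inhibitor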
BoNT-F LC inh: blocks Botulinum neurotoxin F light chain protease; 0.22% of 360,000 active; inhibition, % at 10 µM; Multiplex microsphere protease cleavage assay, flow cytometry; in the data active = inhibition above about 35%, passing the limit was not always enough; inconclusive = no clear call, values can overlap the other calls; also: plate controls were buffer without enzyme for full effect and enzyme alone for no effect
Autofluor counter: flagged as autofluorescent in microsphere protease counterscreen; compound autofluorescence counterscreen, microsphere flow cytometry; stronger effect = higher value; fluorescence intensity (no concentration beside the values); 3.1% of 360,000 active; AID 624483; in the data active = fluorescence intensity above about 16000; inconclusive = no clear call, values can overlap the other calls
GDH-TPI inh: counter-screen for M. tuberculosis FBA inhibitors: GDH-TPI coupled enzymes; GDH-TPI coupled enzyme counterscreen, NADH absorbance; inhibition, % at 4.8 µM; 1.2% of 360,000 active; in the data active = inhibition above about 30%;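 also: 0% = DMSO wells and 100% = wells lacking the enzyme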
The depositor's hits bear a star; ? = inconclusive; . = not tested or not shown; + = active, no number. Hits are enriched below; roughly 6.6% of the tested compounds scored in any of these assays. Rule as the data show it, unless noted: active = inhibition above about 30%; inconclusive = no clear call, values can overlap the other calls; inactive = below that.

SMILES	BoNT A protease	Anthrax LF inh2	Mtb FBA inh	BoNT-F LC inh	Autofluor counter	GDH-TPI inh
CCCCCn1c(SCC(=O)OCC)nc2cc(C(=O)NCc3ccco3)ccc2c1=O	-6	-6	-2	-10	21498*	14
CC1(C)CC(NC(=O)C23CCC(C)(C2Br)C3(C)C)CC(C)(C)N1 (stereo not drawn)	6	5	3	35*	3593	-8
CCn1c(O)c(C=Nc2ccccc2)sc1=O	-1	-4	2	-3	4092	9
CSc1ccccc1CNc1nc(NCC2CC2)nc2ccsc12	0	-4	-1	2	4104	11
Cc1ccc(S(=O)(=O)n2cnc3ccccc32)cc1	1	-4	0	2	16399*	10
COC(=O)Nc1sc2c(c1C(=O)NCc1ccco1)CCCC2	5	-15	5	4	17349*	-4
CC1(C)OC(c2ccccc2)=C/C(=C\C=N\NC(=O)c2ccncc2)O1	0	-1	-2	-17	6164	33*
C=C(C)Cn1c2ccc(NC(=O)CCc3cccc(Cl)c3)cc2c(=O)n1C	0	-4	+	0	3814	5
Cc1cccc2c1-c1sc(C(=O)Nc3ccccc3N3CCN(C)CC3)cc1CO2	2	-9	8	-4	4312	15
COCC(C)NCc1cccc2ccccc12 (stereo not drawn)	-1	0	3	-2	3382	2
O=C(NNC(=O)c1ccccc1O)c1cccc(Br)c1	-2	-18	-3	?	2989	31*
CCCCCC1CC(CC#CCN2CCOCC2)C(=O)O1 (stereo not drawn)	4	-1	1	6	21965*	3
CC1(C)Cc2nc3sc4c(=O)n(CC(N)=O)cnc4c3cc2CO1	0	-2	3	3	2937	0
CC(C)C(c1nnnn1C1CCCC1)N(C)C1CCCCC1 (stereo not drawn)	?	0	-2	-4	20923*	5
CC(C)[C@@H]1Cc2[nH]c(=O)[nH]c(=O)c2[C@H](C)O1	1	4	.	0	5462	.
N#Cc1cccc(NC(=O)CSc2nnc(C3CC3)n2C2CC2)c1	-2	3	-5	3	7817	-1
Cc1ccc(OCC(O)CN2CCN(c3ccc(C)cc3)CC2)cc1 (stereo not drawn)	-1	-5	3	?	4328	-13
Cc1ccn(C(=O)c2cc3cc(Cl)ccc3oc2=O)n1	-1	-1	3	-2	10141	9
Cc1nn(-c2ccccc2)c(C)c1/C=N\NS(=O)(=O)c1ccc(Cl)cc1	0	-2	0	-15	2821	7
O=C(/C=C/c1ccccc1)Nc1scc(-c2ccccc2)c1C(=O)O	-1	0	-1	-6	4651	21
C[C@@H]1C(=O)O[C@H]2[C@H](O)[C@@]34[C@H]5C[C@@H](C(C)(C)C)[C@]36[C@@H](OC(=O)[C@@H]6O)O[C@@]4(C(=O)O5)[C@@]12O	1	-5	-2	5	3622	-6
Cc1ccc(S(=O)(=O)CCC(=O)OCC(=O)NC(C)c2ccccc2)cc1 (stereo not drawn)	0	-10	-2	5	3617	-5
O=[N+]([O-])c1cccc(N/N=C/c2cc([N+](=O)[O-])ccc2O)c1	2	0	-4	13	3224	23
Cn1c(=O)cc(SCC(=O)NCCCN2CCN(c3ccc(F)cc3)CC2)c2ccccc21	0	2	-3	7	9230	11
CC(C)C(c1nnnn1C1CCCC1)N1CCCc2ccccc21 (stereo not drawn)	-3	-2	3	-2	24060*	2
SMILES	BoNT A protease	Anthrax LF inh2	Mtb FBA inh	BoNT-F LC inh	Autofluor counter	GDH-TPI inh
CCN(CC)C1=CC(=O)OC12CCCCC2	?	-5	-1	-1	22472*	3
CCc1cnc(Nc2nc(C(N)Cc3ccc(F)cc3)cs2)nc1 (stereo not drawn)	-1	-13	-4	-16	4456	-1
CCCCNC(=O)c1sc2nc(C)cc(COC)c2c1-n1cccc1	-2	-6	-1	-5	16799*	17
COc1ccc(OCCCCn2c(CO)nc3ccccc32)cc1	-3	-14	1	-9	4129	9
Nc1cc(C(=O)O)c(Oc2ccc(Cl)cc2Cl)cc1C(=O)O	0	0	+	-3	2398	-1
Cc1cc(N=Nc2ccccc2)c(NCC(O)C(O)C(O)CO)cc1C (stereo not drawn)	0	-2	-12	-2	4270	8
Cn1nc(C(F)(F)F)c(C(=O)Nc2cccc(Cl)c2)c1Cl	-3	-1	1	-9	25124*	6
COc1ccc(-c2cc3nc(C4CCN(C(=O)OC(C)(C)C)CC4)c(C(=O)O)cn3n2)cc1	1	0	8	4	22638*	15
COCCCNC(=O)Cn1cc(C(C)=O)c2ccccc21	-3	-1	0	-5	20880*	-9
CC12CCC(C(=O)NCCCN3CCOCC3)(OC1=O)C2(C)C (stereo not drawn)	-2	-1	-2	-4	22515*	5
CC(=O)Nc1ccc(-c2ccnc3c2CC(C)(C(=O)NCc2ccco2)O3)cc1 (stereo not drawn)	0	-2	10	0	4011	7
Cc1cccc(C)c1N1CCN(C(c2cc3ccccc3o2)c2nnnn2C(C)(C)C)CC1 (stereo not drawn)	0	0	.	-7	6400	.
COCCNC(=O)[C@H](C)[C@H]1C[C@]1(C)[C@H](NC(=O)OCc1ccccc1)c1ccccc1	-1	0	168*	-10	4254	2
Nc1nnc(CC(=O)N/N=C\c2cc([N+](=O)[O-])ccc2O)s1	-2	-1	-7	-13	3289	26
Oc1ccccc1OCc1nc2ccccc2s1	2	-4	1	0	22098*	8
CCOC(=O)c1[nH]c(C)c(C(=O)OCCN2C(=O)c3ccccc3C2=O)c1C	-2	-8	-1	-5	20341*	-8
O=C(O)c1ccc(N/N=C/C2=C(N3CCOCC3)C(=C\c3ccccc3)/CC2)cc1	2	2	-1	5	3446	19
Cc1c(Cc2ccccc2)c(=O)oc2c(C)c(OC(C)C(=O)NCC3CCC(C(=O)O)CC3)ccc12 (stereo not drawn)	0	0	15	-4	5867	-10
COc1ccc(CC(=O)NC2CCN(Cc3nnnn3C(C)(C)C)CC2)cc1OC	?	-3	-2	-6	20961*	-10
O=C(O)c1cc(N/N=C/C=C/c2ccccc2[N+](=O)[O-])ccc1Cl	0	-8	-9	-6	3335	38*
C=CCn1c(=O)c2c(nc3n2CCCN3CCc2ccc(OC)c(OC)c2)n(C)c1=O	2	8	1	-22	3893	-2
